Measured values reported in PubChem BioAssay (EPA / NIEHS).
Several values for one entry are separate records, joined by “and”; a condition that tells them apart may be missing. Equal entries are not always repeated. Activity calls are given as the source filed them. Rule for the calls: active = hit-call score of the fitted dose curve at least 0.9, where 1 is the maximum; inactive = score below 0.9.

Tests used:
[1] = read-out: Transforming growth factor beta 1 (TGFb1), TGFB1 (gene 7040); test: BSK_KF3CT_TGFb1: BioMAP Diversity Plus: KF3CT Assay for Transforming growth factor beta 1 (TGFb1) Biomarker Activity (AID 2283072); settings: primary human keratinocytes with fibroblasts; actives raise or lower the signal
In short: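 KF3CT co-culture (keratinocytes + fibroblasts), 24 h exposure → TGF-b1 ELISA → bidirectional fit, DMSO = baseline. Parallel SRB total-protein staining (0.1% SRB, 10% TCA fixation, 560 nm) for cytotoxicity.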

[2] = read-out: C-C motif chemokine 2 (Homo sapiens) (UniProt P13500); test: BSK_KF3CT_MCP1: BioMAP Diversity Plus: KF3CT Assay for Monocyte Chemoattractant Protein 1 (MCP1/CCL2) Biomarker Activity (AID 2283073); settings: primary human keratinocytes with fibroblasts; actives raise or lower the signal
In short: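 ELISA read-out of MCP-1, 24 h post-dose, in primary human skin keratinocytes co-cultured with fibroblasts. Parallel SRB staining monitors cytotoxicity; changes fitted both directions relative to DMSO.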

[3] = read-out: Matrix Metallopeptidase 9 (MMP9), MMP9 (gene 4318); test: BSK_KF3CT_MMP9: BioMAP Diversity Plus: KF3CT Assay for Matrix Metallopeptidase 9 (MMP9) Biomarker Activity (AID 2283074); settings: primary human keratinocytes with fibroblasts; actives raise or lower the signal;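 for AC50: MMP9 protein level quantified by ELISA in the co-culture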
In short: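 Values come from bidirectional fitting relative to DMSO of MMP-9 levels, which were measured by ELISA. Measurements were taken 24 h after chemical dosing of a keratinocyte and foreskin fibroblast co-culture.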

[4] = read-out: urokinase plasminogen activator (uPA), PLAU (gene 5328); test: BSK_KF3CT_uPA: BioMAP Diversity Plus: KF3CT Assay for urokinase plasminogen activator (uPA) Biomarker Activity (AID 2283075); settings: primary human keratinocytes with fibroblasts; actives raise or lower the signal
In short: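 Values derive from bidirectional fitting against DMSO controls. Keratinocyte/foreskin fibroblast co-cultures received chemical; 24 h later uPA was detected by ELISA, with SRB total-protein staining in parallel wells for overt cytotoxicity.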

[5] = read-out: CD40, CD40 (gene 958); test: BSK_LPS_CD40: BioMAP Diversity Plus: LPS Assay for CD40 Biomarker Activity (AID 2283076); settings: primary human HUVEC with PBMC; actives raise or lower the signal
In short: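 In the LPS system of human endothelial cells with peripheral blood mononuclear cells, CD40 levels were read by ELISA 24 h post-treatment. Signal changes in either direction were fitted against the DMSO baseline, with parallel SRB protein staining.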

[6] = read-out: E-selectin (Homo sapiens) (UniProt P16581); test: BSK_LPS_Eselectin: BioMAP Diversity Plus: LPS Assay for Eselectin Biomarker Activity (AID 2283077); settings: primary human HUVEC with PBMC; actives raise or lower the signal
In short: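 E-selectin ELISA on LPS-stimulated endothelial cell/PBMC co-cultures, read 24 h post-treatment; gains and losses fitted against DMSO. Parallel SRB staining (0.1% SRB after 10% TCA fixation, 560 nm) flags overt cytotoxicity.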

[7] = read-out: Interleukin-8 (IL8), CXCL8 (gene 3576); test: BSK_LPS_IL8: BioMAP Diversity Plus: LPS Assay for Interleukin-8 (IL8) Biomarker Activity (AID 2283078); settings: primary human HUVEC with PBMC; actives raise or lower the signal
In short: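 ELISA read-out of IL-8 after 24 h chemical treatment of LPS-activated endothelial/PBMC human primary co-cultures. Changes either up or down relative to DMSO; overt cytotoxicity checked by sulforhodamine B staining in parallel wells.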

[8] = read-out: Monocyte Chemoattractant Protein-1 (MCP1), CCL2 (gene 6347); test: BSK_LPS_MCP1: BioMAP Diversity Plus: LPS Assay for Monocyte Chemoattractant Protein-1 (MCP1) Biomarker Activity (AID 2283081); settings: primary human HUVEC with PBMC; actives raise or lower the signal;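 for AC50: secreted MCP-1 protein quantified by ELISA in culture supernatant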
In short: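 Secreted MCP-1 read by ELISA at 24 h post-dosing in an LPS-activated co-culture of endothelial cells with peripheral blood mononuclear cells. Fits run in both directions, DMSO as baseline; parallel SRB staining tracks overt cytotoxicity.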

[9] = BSK_LPS_PGE2: BioMAP Diversity Plus: LPS Assay for Prostaglandin E2 (PGE2) Biomarker Activity (AID 2283082); settings: primary human HUVEC with PBMC; actives raise or lower the signal;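 for AC50: secreted prostaglandin E2 measured by ELISA in LPS-stimulated co-culture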
In short: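 Compounds were added to the LPS co-culture of endothelium and PBMC, and PGE2 was measured by ELISA after 24 h. Responses in either direction were fitted with DMSO as baseline.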

[10] = read-out: Macrophage colony-stimulating factor (MCSF), CSF1 (gene 1435); test: BSK_LPS_MCSF: BioMAP Diversity Plus: LPS Assay for Macrophage colony-stimulating factor (MCSF) Biomarker Activity (AID 2283083); settings: primary human HUVEC with PBMC; actives raise or lower the signal
In short: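 Bidirectional fitting against DMSO was applied to M-CSF levels read by ELISA at 24 h post-dose. The system pairs human umbilical vein endothelium with peripheral blood mononuclear cells; parallel SRB staining tracked cytotoxicity.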

[11] = read-out: Tissue Factor, F3 (gene 2152); test: BSK_LPS_TissueFactor: BioMAP Diversity Plus: LPS Assay for Tissue Factor Biomarker Activity (AID 2283084); settings: primary human HUVEC with PBMC; actives raise or lower the signal
In short: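 Compound was added to an endothelial cell/PBMC co-culture, and after 24 h tissue factor (CD142) was read by ELISA. Gain or loss of signal was fitted against a DMSO baseline, and parallel SRB staining (560 nm) tracked overt cytotoxicity.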

[12] = read-out: Tumor necrosis factor (Homo sapiens) (UniProt P01375); test: BSK_LPS_TNFa: BioMAP Diversity Plus: LPS Assay for Tumour Necrosis Factor alpha (TNFa) Biomarker Activity (AID 2283085); settings: primary human HUVEC with PBMC; actives raise or lower the signal;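 for AC50: TNFa protein level quantified by ELISA in the co-culture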
In short: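 Cells (umbilical vein endothelium plus peripheral blood mononuclear cells) were dosed with chemical, incubated 24 h, then TNFa was quantified by ELISA; values derive from bidirectional fitting with DMSO as baseline.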

[13] = read-out: Vascular cell adhesion molecule 1 (VCAM1), VCAM1 (gene 7412); test: BSK_LPS_VCAM1: BioMAP Diversity Plus: LPS Assay for Vascular cell adhesion molecule 1 (VCAM1) Biomarker Activity (AID 2283086); settings: primary human HUVEC with PBMC; actives raise or lower the signal
In short: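 Cells are dosed in an LPS-stimulated endothelial/mononuclear co-culture and, after 24 h, VCAM-1 is quantified by ELISA. Activity in either direction is fitted relative to the DMSO negative control.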

[14] = read-out: CD38, CD38 (gene 952); test: BSK_SAg_CD38: BioMAP Diversity Plus: SAg Assay for CD38 Biomarker Activity (AID 2283087); settings: primary human HUVEC with PBMC; actives raise or lower the signal
In short: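 CD38 quantified by ELISA (fluorescence) in a superantigen-activated endothelial cell–PBMC co-culture at 24 h post-dose. Activity fitted in both directions relative to DMSO; parallel SRB and Alamar Blue cytotoxicity read-outs.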

[15] = read-out: CD40, CD40 (gene 958); test: BSK_SAg_CD40: BioMAP Diversity Plus: SAg Assay for CD40 Biomarker Activity (AID 2283088); settings: primary human HUVEC with PBMC; actives raise or lower the signal
In short: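 CD40 is measured by fluorescence ELISA in an endothelial/PBMC primary human co-culture at 24 h post-dose. Fitting is bidirectional, DMSO baseline. Parallel SRB staining (560 nm) flags cytotoxicity.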

[16] = read-out: CD69, CD69 (gene 969); test: BSK_SAg_CD69: BioMAP Diversity Plus: SAg Assay for CD69 Biomarker Activity (AID 2283089); settings: primary human HUVEC with PBMC; actives raise or lower the signal;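 for AC50: cell surface CD69 protein quantified by ELISA with fluorescence detection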
In short: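 ELISA, fluorescence read-out: CD69 on human umbilical vein endothelial cell + PBMC co-culture, 24 h post-dosing. Gain or loss of signal fitted bidirectionally against DMSO baseline.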

[17] = read-out: Monocyte Chemoattractant Protein-1 (MCP1), CCL2 (gene 6347); test: BSK_SAg_MCP1: BioMAP Diversity Plus: SAg Assay for Monocyte Chemoattractant Protein-1 (MCP1) Biomarker Activity (AID 2283090); settings: primary human HUVEC with PBMC; actives raise or lower the signal
In short: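 Values derive from bidirectional fitting of ELISA-measured MCP1 against DMSO controls. Readings were taken 24 h after dosing human vascular endothelial cells co-cultured with peripheral blood mononuclear cells under superantigen stimulation.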

[18] = read-out: E-selectin (Homo sapiens) (UniProt P16581); test: BSK_SAg_Eselectin: BioMAP Diversity Plus: SAg Assay for Eselectin Biomarker Activity (AID 2283091); settings: primary human HUVEC with PBMC; actives raise or lower the signal
In short: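 Cell-surface E-selectin is read by ELISA at 24 h in the SAg co-culture of HUVEC and PBMC. Curves are fitted in both directions relative to DMSO. Parallel SRB total-protein staining tracks overt toxicity.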

[19] = BSK_LPS_SRB: Viability Assessment in the BioMAP Diversity Plus: LPS Assay (AID 2283079); settings: primary human HUVEC with PBMC;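 note: total protein by sulforhodamine B absorbance as a cytotoxicity measure; measured one day after compound addition; fitted in both directions against DMSO so loss or gain of signal counts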
In short: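 SRB viability endpoint: cells fixed with 10% TCA, stained with 0.1% SRB, read at 560 nm, 24 h post-dose. HUVEC/PBMC co-culture; signal change in either direction scored relative to DMSO.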

[20] = read-out: Interleukin-1 alpha (IL1a), IL1A (gene 3552); test: BSK_LPS_IL1a: BioMAP Diversity Plus: LPS Assay for Interleukin-1 alpha (IL1a) Biomarker Activity (AID 2283080); settings: primary human HUVEC with PBMC; actives raise or lower the signal
In short: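 Readout is IL-1a level by ELISA, 24 h post-dose, fitted as gain or loss relative to DMSO. System: LPS-activated human primary co-culture of vascular endothelium and peripheral blood mononuclear cells, with parallel SRB total-protein cytotoxicity.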

Measured: AC50

E-selectin (Homo sapiens), sequence (P16581 whole entry, looked up): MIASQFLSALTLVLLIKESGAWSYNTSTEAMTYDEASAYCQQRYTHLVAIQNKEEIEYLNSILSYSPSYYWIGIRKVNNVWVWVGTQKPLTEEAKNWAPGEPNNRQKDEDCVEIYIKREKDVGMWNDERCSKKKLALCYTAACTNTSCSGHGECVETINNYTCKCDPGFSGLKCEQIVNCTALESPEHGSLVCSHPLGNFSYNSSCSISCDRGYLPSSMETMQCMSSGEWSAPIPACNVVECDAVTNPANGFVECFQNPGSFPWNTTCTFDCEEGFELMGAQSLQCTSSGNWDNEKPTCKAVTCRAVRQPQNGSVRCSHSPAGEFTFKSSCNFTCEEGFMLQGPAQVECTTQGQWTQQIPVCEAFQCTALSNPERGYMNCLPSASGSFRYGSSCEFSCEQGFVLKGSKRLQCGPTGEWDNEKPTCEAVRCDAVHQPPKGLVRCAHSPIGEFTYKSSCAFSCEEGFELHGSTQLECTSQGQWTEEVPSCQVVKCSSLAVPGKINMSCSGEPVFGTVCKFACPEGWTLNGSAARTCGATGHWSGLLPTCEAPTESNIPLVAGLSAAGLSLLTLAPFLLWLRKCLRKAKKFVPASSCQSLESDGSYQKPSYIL
Tumor necrosis factor (Homo sapiens), sequence (P01375 whole entry, looked up): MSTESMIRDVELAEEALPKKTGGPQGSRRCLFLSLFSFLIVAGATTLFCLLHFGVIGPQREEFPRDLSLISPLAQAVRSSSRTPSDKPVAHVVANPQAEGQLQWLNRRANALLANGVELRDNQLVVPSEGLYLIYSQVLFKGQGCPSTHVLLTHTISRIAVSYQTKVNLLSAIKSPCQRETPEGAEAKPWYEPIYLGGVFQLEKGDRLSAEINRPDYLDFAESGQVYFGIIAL

CCSC(=O)N(CC(C)C)CC(C)C
not listed: [19] | [20]
inactive: all other assays above

COC(=O)c1ccc(I)cc1S(=O)(=O)NC(=O)Nc1nc(C)nc(OC)n1
not listed: [19] | [20]
inactive: all other assays above

COc1c(Cl)ccc(Cl)c1C(=O)O
active: [17] 11.8 µM
not listed: [2] | [20]
inactive: all other assays above

CCCOC(=O)NCCCN(C)C
not listed: [19] | [20]
inactive: all other assays above

COC(=O)c1ccccc1S(=O)(=O)NC(=O)Nc1nc(OC(F)F)cc(OC(F)F)n1
active: [12] 12 µM
not listed: [19] | [20]
inactive: all other assays above

COC(=O)CSc1cc(N=c2sc(=O)n3n2CCCC3)c(F)cc1Cl
active: [12] 9.6 µM
not listed: [1] | [19]
inactive: all other assays above

C#CCOC(=O)[C@@H](C)Oc1ccc(Oc2ncc(Cl)cc2F)cc1
not listed: [19] | [20]
inactive: all other assays above

OB(O)O
not listed: [19] | [20]
inactive: all other assays above

Cc1nn(C)c(Oc2ccccc2)c1C=NOCc1ccc(C(=O)OC(C)(C)C)cc1
inactive: [1] | [4] | [6] | [11] | [12]
active: [2] 12.7 µM | [3] 11.8 µM | [7] 8.08 µM | [8] 17.5 µM | [9] 1.11 µM | [10] 3.48 µM | [13] 9.84 µM | [14] 5.76 µM | [15] 6.66 µM | [16] 4.1 µM | [17] 7.6 µM | [18] 4.27 µM

CCCCC(CC)COC(=O)c1ccccc1C(=O)O (stereo not drawn)
active: [12] 21.8 µM | [13] 22.9 µM
not listed: [19] | [20]
inactive: all other assays above

CCOC(=O)COc1cc(-n2ncc(C(F)(F)F)c(C)c2=O)c(F)cc1Cl
not listed: [19] | [20]
inactive: all other assays above

CCC(O)=C1C(=O)CC(C(=O)O)CC1=O (stereo not drawn)
not listed: [19] | [20]
inactive: all other assays above

N#CSCSc1nc2ccccc2s1
active: [1] 10.2 µM and 11.5 µM | [2] 2.31 µM and 11.1 µM | [3] 10.6 µM and 10.3 µM | [4] 6.91 µM and 11.5 µM | [5] 1.9 µM and 5.14 µM | [6] 3.96 µM and 8.13 µM | [7] 5.09 µM and 9.38 µM | [8] 6.17 µM and 6.23 µM | [9] 1.9 µM and 2.28 µM | [10] 2.25 µM and 6.78 µM | [11] 2.42 µM and 5.42 µM | [12] 992 nM and 2.17 µM | [13] 4.53 µM and 9.69 µM | [14] 5.37 µM and 5.56 µM | [15] 5.42 µM and 6.26 µM | [16] 3.12 µM and 6.36 µM | [17] 7.7 µM and 10.5 µM | [18] 5.69 µM and 8.52 µM
